# In all, about 5,500 compounds went through this assay and about 2,000 (36%) were called active. Inconclusive results (about 18%) are left out. The list shows a part of the results. Values without a mark were called inactive. Cut-off read from the data, not from the text of the source: active = normalized growth mostly below about 0.91 (no sharp cut-off); inconclusive = no clear call, values can overlap the other calls; inactive = mostly above about 0.92.
# Assay: chemical genetic growth profiling, strain panel (AID 1159580);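 note: tested at 20 µM; growth read once vehicle control cultures reached saturation at 30 °C; 1 = growth at the plate median or of vehicle wells; lower values mean less growth of the strain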
# Settings: growth OD
# [1] = S. cerevisiae deletion strains, locus YAL013W, strain DEP1, stronger effect = lower value
# [2] = S. cerevisiae deletion strains, locus YBR229C, strain ROT2, stronger effect = lower value
# [3] = S. cerevisiae deletion strains, locus YDL101C, strain DUN1, stronger effect = lower value
# [4] = S. cerevisiae deletion strains, locus YDL134C, strain PPH21, stronger effect = lower value
# [5] = S. cerevisiae deletion strains, locus YDR150W, strain NUM1, stronger effect = lower value
# [6] = S. cerevisiae deletion strains, locus YEL061C, strain CIN8, stronger effect = lower value
# [7] = S. cerevisiae deletion strains, locus YGR078C, strain PAC10, stronger effect = lower value
# [8] = S. cerevisiae deletion strains, locus YGR229C, strain SMI1, stronger effect = lower value
# [9] = S. cerevisiae deletion strains, locus YHR030C, strain SLT2, stronger effect = lower value
# [10] = S. cerevisiae deletion strains, locus YHR087W, strain rtc3, stronger effect = lower value
# [11] = S. cerevisiae deletion strains, locus YJR043C, strain POL32, stronger effect = lower value
# [12] = S. cerevisiae deletion strains, locus YJR075W, strain HOC1, stronger effect = lower value
# [13] = S. cerevisiae deletion strains, locus YLR039C, strain RIC1, stronger effect = lower value
# [14] = S. cerevisiae deletion strains, locus YLR058C, strain SHM2 (second series), stronger effect = lower value
# [15] = S. cerevisiae deletion strains, locus YLR085C, strain ARP6, stronger effect = lower value
# [16] = S. cerevisiae deletion strains, locus YLR262C, strain YPT6, stronger effect = lower value
# [17] = S. cerevisiae deletion strains, locus YML094W, strain GIM5, stronger effect = lower value
# [18] = S. cerevisiae deletion strains, locus YMR219W, strain ESC1, stronger effect = lower value
# [19] = S. cerevisiae deletion strains, locus YMR263W, strain SAP30, stronger effect = lower value
# [20] = S. cerevisiae deletion strains, locus YNL128W, strain TEP1, stronger effect = lower value
# [21] = S. cerevisiae deletion strains, locus YNL153C, strain GIM3, stronger effect = lower value
# [22] = S. cerevisiae deletion strains, locus YNL298W, strain CLA4 (second series), stronger effect = lower value
# [23] = S. cerevisiae deletion strains, locus YNL322C, strain KRE1, stronger effect = lower value
# [24] = S. cerevisiae deletion strains, locus YNR030W, strain Alg12, stronger effect = lower value
# [25] = S. cerevisiae deletion strains, locus YOL006C, strain TOP1, stronger effect = lower value
# [26] = S. cerevisiae deletion strains, locus YPL055C, strain LGE1, stronger effect = lower value
# [27] = S. cerevisiae deletion strains, locus YPL241C, strain CIN2, stronger effect = lower value
# [28] = S. cerevisiae deletion strains, locus YPR135W, strain CTF4, stronger effect = lower value
compound,measurement,setting,value
COc1cc(C2OC(c3cc(C)ccc3[N+](=O)[O-])=NN2C(C)=O)cc(OC)c1OC (stereo not given),normalized growth,[1],0.986
same,normalized growth,[2],0.975
same,normalized growth,[3],1.04
same,normalized growth,[4],0.999
same,normalized growth,[5],0.993
same,normalized growth,[6],0.941
same,normalized growth,[7],1
same,normalized growth,[8],0.999
same,normalized growth,[9],0.948
same,normalized growth,[10],0.963
same,normalized growth,"S. cerevisiae deletion strains, locus YJL187C, strain SWE1, stronger effect = lower value",0.98
same,normalized growth,[11],1
same,normalized growth,[12],0.999
same,normalized growth,"S. cerevisiae deletion strains, locus YKL190W, strain CNB1, stronger effect = lower value",0.993
same,normalized growth,[13],0.969
same,normalized growth,[14],0.978
same,normalized growth,[15],0.967
same,normalized growth,[16],0.948
same,normalized growth,[17],0.98
same,normalized growth,[18],0.984
same,normalized growth,[19],0.999
same,normalized growth,[20],0.991
same,normalized growth,[21],1.02
same,normalized growth,[22],1.01
same,normalized growth,[23],0.993
same,normalized growth,[24],0.985
same,normalized growth,[25],0.924
same,normalized growth,[26],0.972
same,normalized growth,[27],1.01
same,normalized growth,[28],1.04
N#CC(NCc1ccccc1)c1ccc(Cl)c(Cl)c1 (stereo not given),normalized growth,[1],1
same,normalized growth,[2],0.983
same,normalized growth,[3],0.974
same,normalized growth,[4],0.848 (active)
same,normalized growth,[5],0.923
same,normalized growth,[6],0.985
same,normalized growth,[7],0.984
same,normalized growth,[8],0.989
same,normalized growth,[9],0.887
same,normalized growth,[10],1.01
same,normalized growth,[11],1.01
same,normalized growth,[12],0.968
same,normalized growth,[13],0.929
same,normalized growth,[14],0.995
same,normalized growth,[15],0.977
same,normalized growth,[16],0.957
same,normalized growth,[17],0.958
same,normalized growth,[18],0.998
same,normalized growth,[19],0.974
same,normalized growth,"S. cerevisiae deletion strains, locus YMR307W, strain GAS1, stronger effect = lower value",0.818
same,normalized growth,[20],0.994
same,normalized growth,[21],0.98
same,normalized growth,[22],0.96
same,normalized growth,[23],1.01
same,normalized growth,[24],0.968
same,normalized growth,[25],0.982
same,normalized growth,[26],0.988
same,normalized growth,[27],0.938
same,normalized growth,[28],0.938
same,normalized growth,"S. cerevisiae strains, strain wild type, stronger effect = lower value",1
